# Data reported in the supplement of paper PMC4466140.
# Assays:
# Test in all cases: SPOT peptide array binding signal intensity (averaged, normalized) (arbitrary units (background-subtracted, floor 0; scale differs between SH3 domains)); higher = stronger binding of the SH3 domain to the peptide
# [1] = target: AgAbp1
# Outline: (§1)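 Spot intensities were captured after detection with anti-GST antibody, an HRP-linked anti-mouse secondary and luminol, and quantified with Genespotter. The probes were GST-fused SH3 domains from four yeast species, produced in E. coli BL21(DE3), purified on glutathione Sepharose and incubated at 10 μg/ml overnight at 4°C on cellulose-bound synthetic 15-mer peptides with cysteines replaced by serines. Binding signal is the normalized, background-subtracted spot intensity averaged over replicates, and its arbitrary units differ between domains.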
# [2] = target: AgBbc1
# Outline: as §1
# [3] = target: AgBem1-D1
# Outline: as §1
# [4] = target: AgBzz1-D1
# Outline: as §1
# [5] = target: AgBzz1-D2
# Outline: as §1
# [6] = target: AgCyk3
# Outline: as §1
# [7] = target: AgFus1
# Outline: as §1
# [8] = target: AgHof1
# Outline: as §1
# [9] = target: AgHse1
# Outline: as §1
# [10] = target: AgLsb1
# Outline: as §1
# [11] = target: AgLsb4
# Outline: as §1
# [12] = target: AgMyo5
# Outline: as §1
# [13] = target: AgNbp2
# Outline: as §1
# [14] = target: AgRvs167
# Outline: as §1
# [15] = target: AgSho1
# Outline: as §1
# [16] = target: AgSla1-D1-D2
# Outline: as §1
# [17] = target: AgSla1-D3
# Outline: as §1
# [18] = target: CaAbp1-D1
# Outline: as §1
# [19] = target: CaAbp1-D2
# Outline: as §1
# [20] = target: CaBbc1
# Outline: as §1
# [21] = target: CaBem1-D1
# Outline: as §1
# [22] = target: CaBzz1-D1
# Outline: as §1
# [23] = target: CaBzz1-D2
# Outline: as §1
# [24] = target: CaCyk3
# Outline: as §1
# [25] = target: CaFus1
# Outline: as §1
# [26] = target: CaHof1
# Outline: as §1
# [27] = target: CaHse1
# Outline: as §1
# [28] = target: CaLsb1
# Outline: as §1
# [29] = target: CaLsb4
# Outline: as §1
# [30] = target: CaMyo5
# Outline: as §1
# [31] = target: CaNbp2
# Outline: as §1
# [32] = target: CaRvs167
# Outline: as §1
# [33] = target: CaRvs167-3
# Outline: as §1
# [34] = target: CaSho1
# Outline: as §1
# [35] = target: CaSla1-D1-D2
# Outline: as §1
# [36] = target: CaSla1-D3
# Outline: as §1
# [37] = target: ScAbp1
# Outline: as §1
# [38] = target: ScBbc1
# Outline: as §1
# [39] = target: ScBem1-D1
# Outline: as §1
# [40] = target: ScBzz1-D1
# Outline: as §1
# [41] = target: ScBzz1-D2
# Outline: as §1
# [42] = target: ScCyk3
# Outline: as §1
# [43] = target: ScFus1
# Outline: as §1
# [44] = target: ScHof1
# Outline: as §1
# [45] = target: ScHse1
# Outline: as §1
# [46] = target: ScLsb1
# Outline: as §1
# [47] = target: ScLsb2
# Outline: as §1
# [48] = target: ScLsb3
# Outline: as §1
# [49] = target: ScLsb4
# Outline: as §1
# [50] = target: ScMyo3
# Outline: as §1
# [51] = target: ScMyo5
# Outline: as §1
# [52] = target: ScNbp2
# Outline: as §1
# [53] = target: ScPex13
# Outline: as §1
# [54] = target: ScRvs167
# Outline: as §1
# [55] = target: ScSho1
# Outline: as §1
# [56] = target: ScSla1-D1-D2
# Outline: as §1
# [57] = target: ScSla1-D3
# Outline: as §1
# [58] = target: SpAbp1-D1
# Outline: as §1
# [59] = target: SpBbc1
# Outline: as §1
# [60] = target: SpBzz1-D1
# Outline: as §1
# [61] = target: SpBzz1-D2
# Outline: as §1
# [62] = target: SpCyk3
# Outline: as §1
# [63] = target: SpHof1
# Outline: as §1
# [64] = target: SpHof1-2
# Outline: as §1
# [65] = target: SpHof1-3
# Outline: as §1
# [66] = target: SpHse1
# Outline: as §1
# [67] = target: SpLsb1
# Outline: as §1
# [68] = target: SpLsb4
# Outline: as §1
# [69] = target: SpMyo1
# Outline: as §1
# [70] = target: SpNbp2
# Outline: as §1
# [71] = target: SpPex13
# Outline: as §1
# [72] = target: SpRvs167
# Outline: as §1
# [73] = target: SpSla1-D1-D2
# Outline: as §1
# [74] = target: SpSla1-D3
# Outline: as §1
binder,measurement,setting,value
LKQRFFLMFPKSIIW,SPOT peptide array binding signal intensity,[1],4
same,SPOT peptide array binding signal intensity,[2],6
same,SPOT peptide array binding signal intensity,[3],102
same,SPOT peptide array binding signal intensity,[4],49.5
same,SPOT peptide array binding signal intensity,[5],44
same,SPOT peptide array binding signal intensity,[6],1.5
same,SPOT peptide array binding signal intensity,[7],742
same,SPOT peptide array binding signal intensity,[8],81.5
same,SPOT peptide array binding signal intensity,[9],1020
same,SPOT peptide array binding signal intensity,[10],0.5
same,SPOT peptide array binding signal intensity,[11],42.5
same,SPOT peptide array binding signal intensity,[12],0.5
same,SPOT peptide array binding signal intensity,[13],146
same,SPOT peptide array binding signal intensity,[14],3.67
same,SPOT peptide array binding signal intensity,[15],102
same,SPOT peptide array binding signal intensity,[16],141
same,SPOT peptide array binding signal intensity,[17],21
same,SPOT peptide array binding signal intensity,[18],295
same,SPOT peptide array binding signal intensity,[19],65.5
same,SPOT peptide array binding signal intensity,[20],17.8
same,SPOT peptide array binding signal intensity,[21],33.5
same,SPOT peptide array binding signal intensity,[22],104
same,SPOT peptide array binding signal intensity,[23],48.5
same,SPOT peptide array binding signal intensity,[24],5
same,SPOT peptide array binding signal intensity,[25],4200
same,SPOT peptide array binding signal intensity,[26],0.5
same,SPOT peptide array binding signal intensity,[27],121
same,SPOT peptide array binding signal intensity,[28],1.5
same,SPOT peptide array binding signal intensity,[29],42
same,SPOT peptide array binding signal intensity,[30],35
same,SPOT peptide array binding signal intensity,[31],676
same,SPOT peptide array binding signal intensity,[32],89.2
same,SPOT peptide array binding signal intensity,[33],520
same,SPOT peptide array binding signal intensity,[34],484
same,SPOT peptide array binding signal intensity,[35],84.5
same,SPOT peptide array binding signal intensity,[36],257
same,SPOT peptide array binding signal intensity,[37],48
same,SPOT peptide array binding signal intensity,[38],4.5
same,SPOT peptide array binding signal intensity,[39],69
same,SPOT peptide array binding signal intensity,[40],42
same,SPOT peptide array binding signal intensity,[41],150
same,SPOT peptide array binding signal intensity,[42],124
same,SPOT peptide array binding signal intensity,[43],819
same,SPOT peptide array binding signal intensity,[44],1.5
same,SPOT peptide array binding signal intensity,[45],1580
same,SPOT peptide array binding signal intensity,[46],1
same,SPOT peptide array binding signal intensity,[47],≤ 0
same,SPOT peptide array binding signal intensity,[48],33
same,SPOT peptide array binding signal intensity,[49],14.5
same,SPOT peptide array binding signal intensity,[50],≤ 0
same,SPOT peptide array binding signal intensity,[51],4
same,SPOT peptide array binding signal intensity,[52],252
same,SPOT peptide array binding signal intensity,[53],15.5
same,SPOT peptide array binding signal intensity,[54],14.5
same,SPOT peptide array binding signal intensity,[55],1060
same,SPOT peptide array binding signal intensity,[56],91.5
same,SPOT peptide array binding signal intensity,[57],132
same,SPOT peptide array binding signal intensity,[58],69
same,SPOT peptide array binding signal intensity,[59],≤ 0
same,SPOT peptide array binding signal intensity,[60],103
same,SPOT peptide array binding signal intensity,[61],0.5
same,SPOT peptide array binding signal intensity,[62],9
same,SPOT peptide array binding signal intensity,[63],236
same,SPOT peptide array binding signal intensity,[64],36.5
same,SPOT peptide array binding signal intensity,[65],748
same,SPOT peptide array binding signal intensity,[66],972
same,SPOT peptide array binding signal intensity,[67],≤ 0
same,SPOT peptide array binding signal intensity,[68],38.5
same,SPOT peptide array binding signal intensity,[69],3.5
same,SPOT peptide array binding signal intensity,[70],515
same,SPOT peptide array binding signal intensity,[71],86
same,SPOT peptide array binding signal intensity,[72],14.3
same,SPOT peptide array binding signal intensity,[73],≤ 0
same,SPOT peptide array binding signal intensity,[74],39
